# Data published in paper PMC11006913.
# Columns and labels:
# Experiment in all cases: PBM; 200 nM protein, PBS
# Conditions in all cases: dsDNA, one strand shown
# [1] = biological target: ALX4 (Homo sapiens, UniProt Q9H161 200-286)
# [2] = biological target: ALX4 (Homo sapiens, UniProt Q9H161 200-286, Q225E)
# [3] = biological target: PRRX1 (Homo sapiens, UniProt P54821 80-166, F113S)
# [4] = biological target: PRRX1 (Homo sapiens, UniProt P54821 80-166)
# [5] = biological target: HOXB6 (Homo sapiens, UniProt P17509 132-218, K202E)
# [6] = biological target: HOXB6 (Homo sapiens, UniProt P17509 132-218)
# [7] = biological target: T1, NKX2-6 (Homo sapiens, UniProt A6NCS4 118-204, R150C)
# T1 sequence: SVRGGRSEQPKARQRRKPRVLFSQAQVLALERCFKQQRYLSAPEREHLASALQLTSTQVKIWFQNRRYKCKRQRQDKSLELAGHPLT
# [8] = biological target: MSX2 (Homo sapiens, UniProt P35548 130-214, R199I)
# [9] = biological target: ALX3 (Homo sapiens, UniProt O95076 139-225, N203Q)
# [10] = biological target: MSX2 (Homo sapiens, UniProt P35548 130-214)
# [11] = biological target: ALX3 (Homo sapiens, UniProt O95076 139-225)
# [12] = biological target: ALX3 (Homo sapiens, UniProt O95076 139-225, L168Q)
# [13] = biological target: ALX3 (Homo sapiens, UniProt O95076 139-225, L168V)
# [14] = biological target: MSX2 (Homo sapiens, UniProt P35548 130-214, F161Y)
# [15] = biological target: ALX3 (Homo sapiens, UniProt O95076 139-225, N203S)
# ALX3 (Homo sapiens, UniProt O95076 139-225, N203S), sequence (O95076 139-225 N203S): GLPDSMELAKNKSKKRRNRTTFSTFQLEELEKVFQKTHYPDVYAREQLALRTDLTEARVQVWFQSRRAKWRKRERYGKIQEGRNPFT
# HOXB6 (Homo sapiens, UniProt P17509 132-218), sequence (P17509 132-218): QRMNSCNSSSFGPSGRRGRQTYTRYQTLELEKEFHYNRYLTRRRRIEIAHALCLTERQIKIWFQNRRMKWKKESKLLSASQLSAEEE
# ALX4 (Homo sapiens, UniProt Q9H161 200-286), sequence (Q9H161 200-286): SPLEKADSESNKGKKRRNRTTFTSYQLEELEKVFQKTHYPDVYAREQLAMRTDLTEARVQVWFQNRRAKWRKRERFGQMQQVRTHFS
# ALX4 (Homo sapiens, UniProt Q9H161 200-286, Q225E), sequence (Q9H161 200-286 Q225E): as the sequence (Q9H161 200-286) above, with Q26E counted along it
# HOXB6 (Homo sapiens, UniProt P17509 132-218, K202E), sequence (P17509 132-218 K202E): as the sequence (P17509 132-218) above, with K71E counted along it
# PRRX1 (Homo sapiens, UniProt P54821 80-166), sequence (P54821 80-166): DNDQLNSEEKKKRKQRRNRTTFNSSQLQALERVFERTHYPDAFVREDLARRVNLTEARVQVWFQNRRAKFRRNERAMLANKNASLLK
# PRRX1 (Homo sapiens, UniProt P54821 80-166, F113S), sequence (P54821 80-166 F113S): as the sequence (P54821 80-166) above, with F34S counted along it
# ALX3 (Homo sapiens, UniProt O95076 139-225, L168Q), sequence (O95076 139-225 L168Q): as the sequence (O95076 139-225 N203S) above, with L30Q, S65N counted along it
# ALX3 (Homo sapiens, UniProt O95076 139-225, L168V), sequence (O95076 139-225 L168V): as the sequence (O95076 139-225 N203S) above, with L30V, S65N counted along it
# MSX2 (Homo sapiens, UniProt P35548 130-214), sequence (P35548 130-214): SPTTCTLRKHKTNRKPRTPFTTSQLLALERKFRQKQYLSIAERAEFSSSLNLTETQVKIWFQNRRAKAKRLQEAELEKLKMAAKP
# ALX3 (Homo sapiens, UniProt O95076 139-225), sequence (O95076 139-225): as the sequence (O95076 139-225 N203S) above, with S65N counted along it
# ALX3 (Homo sapiens, UniProt O95076 139-225, N203Q), sequence (O95076 139-225 N203Q): as the sequence (O95076 139-225 N203S) above, with S65Q counted along it
# MSX2 (Homo sapiens, UniProt P35548 130-214, F161Y), sequence (P35548 130-214 F161Y): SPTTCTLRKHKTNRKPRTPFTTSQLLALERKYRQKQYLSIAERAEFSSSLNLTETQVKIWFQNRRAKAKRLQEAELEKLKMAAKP
# MSX2 (Homo sapiens, UniProt P35548 130-214, R199I), sequence (P35548 130-214 R199I): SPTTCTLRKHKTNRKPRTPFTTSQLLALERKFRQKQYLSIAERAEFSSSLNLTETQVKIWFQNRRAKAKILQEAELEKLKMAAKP
sequence,measurement,setting,value
GCATTTGA,binding signal,[1],"9.56 upbm affinity estimate (log intensity, higher = more binding, comparable within an allelic series)"
same,binding signal,[2],"9.16 upbm affinity estimate (log intensity, higher = more binding, comparable within an allelic series)"
CCGTCCCC,binding signal,[1],"8.07 upbm affinity estimate (log intensity, higher = more binding, comparable within an allelic series)"
same,binding signal,[2],"8.31 upbm affinity estimate (log intensity, higher = more binding, comparable within an allelic series)"
CTCCGGCC,binding signal,[1],"8.03 upbm affinity estimate (log intensity, higher = more binding, comparable within an allelic series)"
same,binding signal,[2],"8.06 upbm affinity estimate (log intensity, higher = more binding, comparable within an allelic series)"
GAGCACCC,binding signal,[1],"7.99 upbm affinity estimate (log intensity, higher = more binding, comparable within an allelic series)"
same,binding signal,[3],"9.2 upbm affinity estimate (log intensity, higher = more binding, comparable within an allelic series)"
same,binding signal,[2],"8.37 upbm affinity estimate (log intensity, higher = more binding, comparable within an allelic series)"
same,binding signal,[4],"9.01 upbm affinity estimate (log intensity, higher = more binding, comparable within an allelic series)"
GACGCGGC,binding signal,[1],"8.04 upbm affinity estimate (log intensity, higher = more binding, comparable within an allelic series)"
same,binding signal,[2],"8.07 upbm affinity estimate (log intensity, higher = more binding, comparable within an allelic series)"
ATCAATCA,binding signal,[1],"11.7 upbm affinity estimate (log intensity, higher = more binding, comparable within an allelic series)"
same,binding signal,[2],"10.5 upbm affinity estimate (log intensity, higher = more binding, comparable within an allelic series)"
CGGCGGGC,binding signal,[1],"8.42 upbm affinity estimate (log intensity, higher = more binding, comparable within an allelic series)"
same,binding signal,[2],"8.3 upbm affinity estimate (log intensity, higher = more binding, comparable within an allelic series)"
CTTCCCGC,binding signal,[1],"8.12 upbm affinity estimate (log intensity, higher = more binding, comparable within an allelic series)"
same,binding signal,[5],"9.12 upbm affinity estimate (log intensity, higher = more binding, comparable within an allelic series)"
same,binding signal,[2],"8.22 upbm affinity estimate (log intensity, higher = more binding, comparable within an allelic series)"
same,binding signal,[6],"9.02 upbm affinity estimate (log intensity, higher = more binding, comparable within an allelic series)"
GTCGGCGA,binding signal,[1],"8.22 upbm affinity estimate (log intensity, higher = more binding, comparable within an allelic series)"
same,binding signal,[3],"9.28 upbm affinity estimate (log intensity, higher = more binding, comparable within an allelic series)"
same,binding signal,[2],"8.22 upbm affinity estimate (log intensity, higher = more binding, comparable within an allelic series)"
same,binding signal,[4],"9.44 upbm affinity estimate (log intensity, higher = more binding, comparable within an allelic series)"
AACGACAT,binding signal,[1],"9.98 upbm affinity estimate (log intensity, higher = more binding, comparable within an allelic series)"
same,binding signal,[2],"9.4 upbm affinity estimate (log intensity, higher = more binding, comparable within an allelic series)"
ATATGTAA,binding signal,[1],"10.2 upbm affinity estimate (log intensity, higher = more binding, comparable within an allelic series)"
same,binding signal,[2],"9.63 upbm affinity estimate (log intensity, higher = more binding, comparable within an allelic series)"
GCAGACCC,binding signal,[1],"7.9 upbm affinity estimate (log intensity, higher = more binding, comparable within an allelic series)"
same,binding signal,[2],"8.2 upbm affinity estimate (log intensity, higher = more binding, comparable within an allelic series)"
AATTTTGA,binding signal,[1],"11.1 upbm affinity estimate (log intensity, higher = more binding, comparable within an allelic series)"
same,binding signal,[2],"10.2 upbm affinity estimate (log intensity, higher = more binding, comparable within an allelic series)"
AGAGAGCG,binding signal,[1],"8.15 upbm affinity estimate (log intensity, higher = more binding, comparable within an allelic series)"
same,binding signal,[2],"8.26 upbm affinity estimate (log intensity, higher = more binding, comparable within an allelic series)"
CCTCCTAC,binding signal,[1],"7.75 upbm affinity estimate (log intensity, higher = more binding, comparable within an allelic series)"
same,binding signal,[2],"8.06 upbm affinity estimate (log intensity, higher = more binding, comparable within an allelic series)"
CTCTCGCC,binding signal,[1],"7.89 upbm affinity estimate (log intensity, higher = more binding, comparable within an allelic series)"
same,binding signal,[2],"8.06 upbm affinity estimate (log intensity, higher = more binding, comparable within an allelic series)"
ACAGCTCT,binding signal,[1],"8.24 upbm affinity estimate (log intensity, higher = more binding, comparable within an allelic series)"
same,binding signal,[2],"8.19 upbm affinity estimate (log intensity, higher = more binding, comparable within an allelic series)"
CCATCGGA,binding signal,[1],"8.15 upbm affinity estimate (log intensity, higher = more binding, comparable within an allelic series)"
same,binding signal,[2],"8.29 upbm affinity estimate (log intensity, higher = more binding, comparable within an allelic series)"
CCTAGGAC,binding signal,[1],"7.82 upbm affinity estimate (log intensity, higher = more binding, comparable within an allelic series)"
same,binding signal,[2],"8.1 upbm affinity estimate (log intensity, higher = more binding, comparable within an allelic series)"
CCCGACAG,binding signal,[1],"8.07 upbm affinity estimate (log intensity, higher = more binding, comparable within an allelic series)"
same,binding signal,[2],"8.17 upbm affinity estimate (log intensity, higher = more binding, comparable within an allelic series)"
CATCAATC,binding signal,[1],"10.6 upbm affinity estimate (log intensity, higher = more binding, comparable within an allelic series)"
same,binding signal,[5],"9.69 upbm affinity estimate (log intensity, higher = more binding, comparable within an allelic series)"
same,binding signal,[6],"10.5 upbm affinity estimate (log intensity, higher = more binding, comparable within an allelic series)"
ATAATACA,binding signal,[1],"11.1 upbm affinity estimate (log intensity, higher = more binding, comparable within an allelic series)"
same,binding signal,[2],"10.4 upbm affinity estimate (log intensity, higher = more binding, comparable within an allelic series)"
CCACCGGC,binding signal,[1],"8.04 upbm affinity estimate (log intensity, higher = more binding, comparable within an allelic series)"
same,binding signal,[5],"8.97 upbm affinity estimate (log intensity, higher = more binding, comparable within an allelic series)"
same,binding signal,[2],"7.94 upbm affinity estimate (log intensity, higher = more binding, comparable within an allelic series)"
same,binding signal,[7],"9.32 upbm affinity estimate (log intensity, higher = more binding, comparable within an allelic series)"
same,binding signal,[8],"9.39 upbm affinity estimate (log intensity, higher = more binding, comparable within an allelic series)"
same,binding signal,[9],"7.68 upbm affinity estimate (log intensity, higher = more binding, comparable within an allelic series)"
same,binding signal,[10],"9.41 upbm affinity estimate (log intensity, higher = more binding, comparable within an allelic series)"
same,binding signal,[11],"7.64 upbm affinity estimate (log intensity, higher = more binding, comparable within an allelic series)"
same,binding signal,[12],"7.76 upbm affinity estimate (log intensity, higher = more binding, comparable within an allelic series)"
same,binding signal,[13],"7.67 upbm affinity estimate (log intensity, higher = more binding, comparable within an allelic series)"
same,binding signal,[14],"9.32 upbm affinity estimate (log intensity, higher = more binding, comparable within an allelic series)"
same,binding signal,[15],"7.64 upbm affinity estimate (log intensity, higher = more binding, comparable within an allelic series)"
same,binding signal,[6],"8.83 upbm affinity estimate (log intensity, higher = more binding, comparable within an allelic series)"
